Source: PubChem BioAssay (National Center for Advancing Translational Sciences (NCATS))
Compounds with a hit are over-represented: about 0.52% of the library has one in this group of screens.
Eya2 phos inh = inhibitors of human Eya2 phosphatase activity. O00167. recombinant Eya2, OMFP fluorescence dephosphorylation (OMFP is methylfluorescein phosphate). 330,000 compounds, 0.006% hits. Potency, µM (highest dose often 76.9 µM), without a hit: at the highest dose activity, negative = inhibition, most hits filed as inhibitors
Target sequence (O00167 whole entry, looked up): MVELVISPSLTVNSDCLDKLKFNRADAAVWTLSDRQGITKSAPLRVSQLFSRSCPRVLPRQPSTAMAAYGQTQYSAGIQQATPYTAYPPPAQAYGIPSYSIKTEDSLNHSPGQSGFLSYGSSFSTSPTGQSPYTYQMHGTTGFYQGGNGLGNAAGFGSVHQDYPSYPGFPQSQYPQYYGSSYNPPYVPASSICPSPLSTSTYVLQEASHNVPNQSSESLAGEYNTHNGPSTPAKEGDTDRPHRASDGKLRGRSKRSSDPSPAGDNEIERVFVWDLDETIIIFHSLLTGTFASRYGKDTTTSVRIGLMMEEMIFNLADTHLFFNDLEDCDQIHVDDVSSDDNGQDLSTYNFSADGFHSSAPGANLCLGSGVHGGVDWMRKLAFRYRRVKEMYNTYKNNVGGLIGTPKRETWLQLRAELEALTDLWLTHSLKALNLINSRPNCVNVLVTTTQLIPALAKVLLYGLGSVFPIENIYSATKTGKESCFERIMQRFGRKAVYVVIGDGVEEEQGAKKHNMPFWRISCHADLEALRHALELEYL
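Eya2 (0.2 uM) preincubated 10 min at ambient with compound, then OMFP substrate added at 50 uM; 10 min reaction in 50 mM HEPES pH 7.5, 50 mM NaCl, 5 uM MgCl2, 0.05% BSA, 1 mM DTT. Fluorescence read at Ex 485/Em 525 nm.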
Chronic BCR inh = chronic active BCR signaling inhibition; Potency, µM (highest dose often 46.1 µM), without a hit: top-dose activity change, negative = inhibition, usual class: inhibitors; AID 493014; 340,000 compounds, 0.05% hits; ABC-DLBCL IkBa-CBG/CBR reporter, luminescence ratio, 4 h; active = well fitted inhibition curve with a large enough effect in the signal ratio, with a control signal flat, not every such curve was filed as active; inconclusive = small, poorly fitted or top-dose-only effect, or effect the other way, or a change in a side signal; the % refers to the signal ratio;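 also: plate controls were basal doxycycline-induced cells for no effect and cells given 10 µM MG132 for full effect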
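Compounds up to 46 uM were incubated four hours with TMD8 cells whose green CBG68 luciferase is fused to IkappaBalpha; red CBR luminescence normalised the signal, and concentration-effect curves were fitted to fusion, red and ratio data.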
GCN5L2 inh = inhibitors of human GCN5L2 histone acetyltransferase; AID 504327; 390,000 compounds, 0.21% hits; Q92830; GCN5L2 HAT assay, ThioGlo1 CoA-SH fluorescence; Potency, µM (titrated, usually from 58.9 µM), inactives show top-dose activity change, negative = inhibition, hits mostly inhibitors
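Titration-based screen in which CoA formation is detected via maleimide probe ThioGlo1 (50uM) turning fluorescent on thiol reaction; substrates H3(1-25) 75uM and acetyl-CoA 70uM, GCN5L2 20nM, 20 min incubation at room temperature.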
RGS4 inh = blocks human RGS4-accelerated GTP hydrolysis | Transcreener GDP fluorescence polarization, RGS4-accelerated GTP hydrolysis | Potency, µM (highest dose often 114 µM), for the others: at the highest dose activity change, negative = inhibition, usual class: inhibitors | 390,000 compounds, 0.039% hits | AID 504845; also: nearly all actives have a fitted effect of over 75% in size
Target sequence (P49798 whole entry, looked up): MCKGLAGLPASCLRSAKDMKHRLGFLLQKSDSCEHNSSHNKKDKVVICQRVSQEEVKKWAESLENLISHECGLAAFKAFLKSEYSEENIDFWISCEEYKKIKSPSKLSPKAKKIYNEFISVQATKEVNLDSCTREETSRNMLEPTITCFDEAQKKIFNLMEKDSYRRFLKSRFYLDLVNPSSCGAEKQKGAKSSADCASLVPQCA
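MLSMR compounds (23 nl, pin-transferred) preincubated 10 min at room temperature with a 500nM (2x) first reagent, then RGS4 at 900nM (2x) plus Transcreener GDP mix added; fluorescence polarization (620/688 nm) read before and after 90 min at 30 °C.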
uPA generation = cell surface uPA generation inhibition; 330,000 compounds, 0.31% hits; cell surface uPA generation assay, qHTS; AID 540303; Potency, µM (doses to about 38.3 µM), for inactives: top-dose activity change, negative = inhibition, actives largely listed as inhibitors; active = well fitted inhibition curve with a large enough effect; inconclusive = small, poorly fitted or top-dose-only effect; inactive = no such curve, though single readings can be large or run the other way; tested in mouse RAW 264.7 cells; also: nearly all actives have a fitted effect of over 55% in size
USP2a block = inhibitors of human ubiquitin-specific protease USP2a. O75604. USP2 core, Ub-CHOP2 coupled fluorogenic reporter, 485/531. Potency, µM (series often up to 38.3 µM), without a hit: at the top dose activity change, negative = inhibition, hits mostly inhibitors. 330,000 compounds, 0.01% hits. AID 463254;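 also: plate controls were DMSO wells for no effect and full inhibition by NEM control for full effect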
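Deubiquitinase activity read as fluorescence (485/531 nm) after Ub-CHOP2 cleavage activates the enterokinase reporter on its substrate; USP2 core 10nM, Ub-CHOP2 and substrate 25nM each, 30min compound preincubation then 60min RT; data normalized to NEM, curves fitted.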
* marks the source's active call; other numbers are inactive results; [ ] = remark or other dose. Unless noted, calls follow the shape of the dose curve; as a rule, active = well fitted curve in the direction sought with a large enough effect; inconclusive = small, poorly fitted or top-dose-only effect, or another doubt; inactive = no such curve, though single readings can be large; an effect the other way counts as inactive or inconclusive. Unless noted, % is scaled to controls: 0 for no effect and ±100 for the full control effect; potency is read from the fitted curve at half-maximal effect.

`Cc1ccc(-n2sc3ccccc3c2=O)cc1` gave Eya2 phos inh -4.8%, Chronic BCR inh inconclusive, GCN5L2 inh 7.08µM*, RGS4 inh -137.0%, uPA generation -13.5% and USP2a block 0.1%.
For CCCCC/C=C\C/C=C\C/C=C\C/C=C\CCCC(=O)NCC(=O)O the results were Eya2 phos inh 4.2%, GCN5L2 inh 6.31µM* and RGS4 inh inconclusive.
CC(C)N(C(=O)CCl)c1ccccc1 was read as GCN5L2 inh 3.1%, RGS4 inh 9.8% and uPA generation 6.31µM*.
For O=C1C=CCC(/C=C/c2ccccc2)O1 (stereo not given) the results were Eya2 phos inh 9.8%, Chronic BCR inh inconclusive, GCN5L2 inh -1.6%, RGS4 inh inconclusive, uPA generation 1µM* and USP2a block 0.6%.
For CCC(C)c1ccc(NC(=O)Nc2cccnc2)cc1 (stereo not given) the results were Eya2 phos inh -8.7%, Chronic BCR inh inconclusive, GCN5L2 inh -6.9%, RGS4 inh -16.1%, uPA generation inconclusive and USP2a block -1.4%.
O=c1oc(C2(O)CCCCC2)cc2ccc(-c3ccc4[nH]ccc4c3)cc12 was read as Eya2 phos inh -0.2%, Chronic BCR inh 4.6%, GCN5L2 inh 1.2%, RGS4 inh -5.6%, uPA generation inconclusive and USP2a block -0.4%.
`CCCCC/C=C\C/C=C\C/C=C\C/C=C\CCCC(=O)NCCCC(=O)O` gave GCN5L2 inh 14.1µM*.
`COC(=O)c1c(C)n(Cc2ccco2)c2ccc(O)cc12` gave Eya2 phos inh -13.9%, Chronic BCR inh 26.6%, GCN5L2 inh -7.1%, RGS4 inh -12.5% and USP2a block 0.1%.
For CCCCC/C=C\C/C=C\C/C=C\C/C=C\CCCC(=O)NCCO the results were GCN5L2 inh -5.3% and RGS4 inh inactive.
For CC1(C)[C@H](C(=O)O[C@H](C#N)c2cccc(Oc3ccccc3)c2)[C@@H]1C=C(Br)Br the results were GCN5L2 inh 2.8%.
For COc1ccc(Nc2nc(N)nc(CCl)n2)cc1 the results were Eya2 phos inh 5.3%, Chronic BCR inh inconclusive, GCN5L2 inh -4.8%, RGS4 inh 16.9%, uPA generation 2.51µM* and USP2a block 4.6%.
`CCCCC/C=C\C/C=C\C/C=C\C/C=C\CCCC(=O)NCc1ccoc1` gave GCN5L2 inh 14.1µM*.
For O=C(O)[C@H]1[C@H]2CN[C@H](C(=O)O)[C@H]21 the results were GCN5L2 inh -2.8% and RGS4 inh 5.97µM*.
COC(=O)/C(C)=C\CC12OC(C)(C)C3CC(C=C4C(=O)c5c(OC)c6c(c(CC=C(C)C)c5OC431)OC(C)(CCC=C(C)C)C=C6)C2=O (stereo not given) was read as GCN5L2 inh -26.9%.
Cc1ccc(C)c(NC(=S)NC2CC3CCC(C2)N3Cc2ccco2)c1 (stereo not given) was read as Eya2 phos inh 4.0%, Chronic BCR inh -8.3%, GCN5L2 inh 2µM*, RGS4 inh 30.0%, uPA generation 3.0% and USP2a block -0.7%.
For C[C@@H]1C[C@@H]2[C@H]([C@H]3C=C(COC(=O)c4ccccc4)[C@@H](O)[C@]4(O)[C@@H](O)C(OC(=O)c5ccccc5)=C[C@@]14C3=O)C2(C)C the results were GCN5L2 inh 18.5%.
`CCCOCCN(C(=O)CCl)c1c(CC)cccc1CC` gave GCN5L2 inh 2.7%.
For CC(=O)Oc1c2c(c(CC=C(C)C)c3c1C(=O)C1=CC4CC5C(C)(C)OC(C/C=C(\C)C(=O)O)(C4=O)[C@]15O3)OC(C)(CCC=C(C)C)C=C2 (stereo not given in full) the results were GCN5L2 inh 15.8µM*.
CCCCC/C=C\C/C=C\C/C=C\C/C=C\CCCC(=O)NCCc1ccc(O)c(O)c1 was read as GCN5L2 inh 17.8µM*.
`CCCCC/C=C\C/C=C\C/C=C\C/C=C\CCCC(=O)Nc1ccc(O)cc1` gave Eya2 phos inh inconclusive, Chronic BCR inh inconclusive, GCN5L2 inh -18.7%, RGS4 inh 46.3%[56.9 µM] and USP2a block -7.7%.
COc1ccc(CNC(=O)C[C@H]2C[C@H](C(=O)N3CCCCC3)[C@@]3(CCc4ccccc4)c4[nH]c5ccc(Cl)cc5c4CCN3C2=O)cc1OC was read as Eya2 phos inh 4.2%, Chronic BCR inh 1.5%, GCN5L2 inh -11.9%, RGS4 inh -19.2%, uPA generation inconclusive and USP2a block 1.0%.
COc1cccc([C@@]2(O)CCCCC2CN(C)C)c1 (stereo not given in full) was read as GCN5L2 inh -5.3%.
O=C(NC1CCN(Cc2ccccc2)CC1)c1cccc(S(=O)(=O)Nc2ccc(SC(F)F)cc2)c1 was read as Eya2 phos inh inconclusive, Chronic BCR inh -2.6%, GCN5L2 inh -2.8%, RGS4 inh -40.4%, uPA generation inconclusive and USP2a block 1.2%.
For O=C1OC(c2ccc(O)c(S(=O)(=O)O)c2)(c2ccc(O)c(S(=O)(=O)O)c2)c2c(Br)c(Br)c(Br)c(Br)c21 the results were GCN5L2 inh 28.2µM*.
For O=C(Nc1ccc(Cl)cc1Cl)c1cc(S(=O)(=O)NCc2ccc3c(c2)OCO3)ccc1F the results were Chronic BCR inh inconclusive, GCN5L2 inh -7.6% and RGS4 inh -26.7%.
`O=C(c1cccc(C(F)(F)F)c1)C1CCCN(Cc2ncc[nH]2)C1` (stereo not given) gave Eya2 phos inh -10.0%, Chronic BCR inh 11.4%, GCN5L2 inh 0.159µM*, RGS4 inh 5.2%, uPA generation -3.8% and USP2a block 3.1%.
`CC1CN(C(=S)Nc2cccc(Cl)c2)CC(C)O1` (stereo not given) gave Eya2 phos inh 3.4%, Chronic BCR inh inconclusive, GCN5L2 inh -7.6%, RGS4 inh -14.8%, uPA generation 8.1% and USP2a block 0.2%.
Screening COC(=O)C1=C(c2cccc(OCc3ccccc3)c2)C[C@@H]2CC[C@H]1N2C(=O)NCc1ccccc1OC returned Eya2 phos inh 7.0%, Chronic BCR inh inconclusive, GCN5L2 inh -6.6%, RGS4 inh 12.9%, uPA generation 14.1µM* and USP2a block 2.1%.
CCOC(=O)[C@]12Cc3cc4c(cc3[C@H]1N(Cc1ccccc1)C(=O)c1ccccc12)OCO4 was read as RGS4 inh 8.4% and uPA generation 12.6µM*.
